Test results taken from the supplement of paper PMC6411743.
± gives the standard deviation of the averaged measurements. Targets with the largest changes are over-represented here; the source holds about 6,500 in all.

Columns and labels:
Assay in all cases: NP40-soluble protein abundance relative to vehicle (solubility fold change) (ratio); higher = more soluble protein in presence of ATP
[1] = target: A0A087WWP8 (UniProt Q5VWQ0)
In short: (§1)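 Jurkat crude lysate prepared with a Dounce homogeniser was treated at eight concentrations spanning 0.1 to 10 mM, 10 min at room temperature then 3 min at 37 °C. Solubilisation with 0.8% NP40 and benzonase and ultracentrifugation preceded TMT labelling of the supernatant for LC-MS/MS. Fold change against the detergent-processed vehicle was determined per replicate from vsn-normalised intensities, across three independent experiments.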

[2] = target: T1, A0A087WWS1|Q96FV9 (UniProt Q96FV9)
T1 sequence (whole entry): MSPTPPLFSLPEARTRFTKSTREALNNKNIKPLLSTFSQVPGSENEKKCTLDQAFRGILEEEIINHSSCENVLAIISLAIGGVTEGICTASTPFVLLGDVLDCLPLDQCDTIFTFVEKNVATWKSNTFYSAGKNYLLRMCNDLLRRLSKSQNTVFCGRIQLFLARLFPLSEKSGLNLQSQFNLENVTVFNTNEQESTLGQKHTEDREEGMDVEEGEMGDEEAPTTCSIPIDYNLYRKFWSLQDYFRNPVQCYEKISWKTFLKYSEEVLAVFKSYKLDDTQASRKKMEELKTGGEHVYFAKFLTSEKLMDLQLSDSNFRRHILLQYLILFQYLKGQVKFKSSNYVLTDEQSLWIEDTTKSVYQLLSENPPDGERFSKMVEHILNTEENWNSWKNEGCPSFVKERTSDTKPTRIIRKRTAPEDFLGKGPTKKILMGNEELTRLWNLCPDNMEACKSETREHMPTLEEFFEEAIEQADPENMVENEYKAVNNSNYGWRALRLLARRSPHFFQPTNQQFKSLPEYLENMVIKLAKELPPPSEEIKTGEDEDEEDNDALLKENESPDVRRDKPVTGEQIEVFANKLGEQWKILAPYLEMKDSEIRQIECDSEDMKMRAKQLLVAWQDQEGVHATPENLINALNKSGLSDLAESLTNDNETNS
In short: as §1

[3] = target: A0A087WXC5|O95299|H7C2X4 (UniProt O95299)
In short: as §1

[4] = target: A0A087WY00|F8W6H6|Q9Y4I1|Q9Y4I1-2|Q9Y4I1-3|G3V394 (UniProt Q9Y4I1)
In short: as §1

[5] = target: T2, A0A087WYG2|E9PFH7|Q9UPT6 (UniProt Q9UPT6)
T2 sequence (whole entry): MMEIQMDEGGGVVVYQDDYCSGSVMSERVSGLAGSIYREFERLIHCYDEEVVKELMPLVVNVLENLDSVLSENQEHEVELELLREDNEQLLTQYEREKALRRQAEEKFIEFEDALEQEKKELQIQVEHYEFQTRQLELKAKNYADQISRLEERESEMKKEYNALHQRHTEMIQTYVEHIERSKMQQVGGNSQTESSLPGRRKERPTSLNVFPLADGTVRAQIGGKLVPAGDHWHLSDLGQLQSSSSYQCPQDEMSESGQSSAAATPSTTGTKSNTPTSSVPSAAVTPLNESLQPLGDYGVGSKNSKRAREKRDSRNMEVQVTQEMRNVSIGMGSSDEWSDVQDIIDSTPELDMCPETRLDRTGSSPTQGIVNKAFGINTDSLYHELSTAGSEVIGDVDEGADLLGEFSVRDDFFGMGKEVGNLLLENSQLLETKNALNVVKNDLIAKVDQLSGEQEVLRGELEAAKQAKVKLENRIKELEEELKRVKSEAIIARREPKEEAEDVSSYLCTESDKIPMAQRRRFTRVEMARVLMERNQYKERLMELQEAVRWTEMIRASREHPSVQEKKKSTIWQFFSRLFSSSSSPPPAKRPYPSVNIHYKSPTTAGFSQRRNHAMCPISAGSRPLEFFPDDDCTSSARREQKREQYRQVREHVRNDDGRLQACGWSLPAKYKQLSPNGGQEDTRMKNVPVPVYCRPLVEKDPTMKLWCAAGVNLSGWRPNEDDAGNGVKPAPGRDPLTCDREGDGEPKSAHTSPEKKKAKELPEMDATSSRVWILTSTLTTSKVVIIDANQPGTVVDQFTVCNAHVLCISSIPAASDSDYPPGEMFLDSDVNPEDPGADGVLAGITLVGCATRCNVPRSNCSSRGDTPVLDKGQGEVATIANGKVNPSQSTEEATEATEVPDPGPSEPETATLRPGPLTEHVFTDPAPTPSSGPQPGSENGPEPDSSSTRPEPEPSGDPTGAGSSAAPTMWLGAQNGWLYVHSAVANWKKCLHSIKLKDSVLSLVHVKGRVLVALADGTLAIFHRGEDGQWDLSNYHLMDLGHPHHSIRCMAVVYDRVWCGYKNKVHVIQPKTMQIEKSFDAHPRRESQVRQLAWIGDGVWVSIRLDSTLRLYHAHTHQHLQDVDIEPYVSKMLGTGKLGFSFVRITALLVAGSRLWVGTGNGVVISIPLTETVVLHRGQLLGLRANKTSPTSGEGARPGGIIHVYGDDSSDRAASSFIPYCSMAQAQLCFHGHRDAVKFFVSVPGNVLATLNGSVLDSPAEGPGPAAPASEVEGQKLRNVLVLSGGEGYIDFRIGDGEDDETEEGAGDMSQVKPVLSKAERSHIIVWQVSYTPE
In short: as §1

Sequence of A0A087WXC5|O95299|H7C2X4 (O95299 whole entry, one chain of several): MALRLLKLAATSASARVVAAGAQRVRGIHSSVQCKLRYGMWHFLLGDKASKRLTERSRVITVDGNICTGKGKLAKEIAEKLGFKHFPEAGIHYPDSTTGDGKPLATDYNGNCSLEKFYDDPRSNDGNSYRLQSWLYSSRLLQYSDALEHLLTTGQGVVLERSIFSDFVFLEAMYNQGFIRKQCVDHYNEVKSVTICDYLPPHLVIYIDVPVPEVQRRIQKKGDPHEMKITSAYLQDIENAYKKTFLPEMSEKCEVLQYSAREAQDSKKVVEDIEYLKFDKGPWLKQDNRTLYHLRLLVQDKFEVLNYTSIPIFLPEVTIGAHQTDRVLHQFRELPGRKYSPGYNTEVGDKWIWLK
Sequence of A0A087WY00|F8W6H6|Q9Y4I1|Q9Y4I1-2|Q9Y4I1-3|G3V394 (Q9Y4I1 whole entry, one chain of several): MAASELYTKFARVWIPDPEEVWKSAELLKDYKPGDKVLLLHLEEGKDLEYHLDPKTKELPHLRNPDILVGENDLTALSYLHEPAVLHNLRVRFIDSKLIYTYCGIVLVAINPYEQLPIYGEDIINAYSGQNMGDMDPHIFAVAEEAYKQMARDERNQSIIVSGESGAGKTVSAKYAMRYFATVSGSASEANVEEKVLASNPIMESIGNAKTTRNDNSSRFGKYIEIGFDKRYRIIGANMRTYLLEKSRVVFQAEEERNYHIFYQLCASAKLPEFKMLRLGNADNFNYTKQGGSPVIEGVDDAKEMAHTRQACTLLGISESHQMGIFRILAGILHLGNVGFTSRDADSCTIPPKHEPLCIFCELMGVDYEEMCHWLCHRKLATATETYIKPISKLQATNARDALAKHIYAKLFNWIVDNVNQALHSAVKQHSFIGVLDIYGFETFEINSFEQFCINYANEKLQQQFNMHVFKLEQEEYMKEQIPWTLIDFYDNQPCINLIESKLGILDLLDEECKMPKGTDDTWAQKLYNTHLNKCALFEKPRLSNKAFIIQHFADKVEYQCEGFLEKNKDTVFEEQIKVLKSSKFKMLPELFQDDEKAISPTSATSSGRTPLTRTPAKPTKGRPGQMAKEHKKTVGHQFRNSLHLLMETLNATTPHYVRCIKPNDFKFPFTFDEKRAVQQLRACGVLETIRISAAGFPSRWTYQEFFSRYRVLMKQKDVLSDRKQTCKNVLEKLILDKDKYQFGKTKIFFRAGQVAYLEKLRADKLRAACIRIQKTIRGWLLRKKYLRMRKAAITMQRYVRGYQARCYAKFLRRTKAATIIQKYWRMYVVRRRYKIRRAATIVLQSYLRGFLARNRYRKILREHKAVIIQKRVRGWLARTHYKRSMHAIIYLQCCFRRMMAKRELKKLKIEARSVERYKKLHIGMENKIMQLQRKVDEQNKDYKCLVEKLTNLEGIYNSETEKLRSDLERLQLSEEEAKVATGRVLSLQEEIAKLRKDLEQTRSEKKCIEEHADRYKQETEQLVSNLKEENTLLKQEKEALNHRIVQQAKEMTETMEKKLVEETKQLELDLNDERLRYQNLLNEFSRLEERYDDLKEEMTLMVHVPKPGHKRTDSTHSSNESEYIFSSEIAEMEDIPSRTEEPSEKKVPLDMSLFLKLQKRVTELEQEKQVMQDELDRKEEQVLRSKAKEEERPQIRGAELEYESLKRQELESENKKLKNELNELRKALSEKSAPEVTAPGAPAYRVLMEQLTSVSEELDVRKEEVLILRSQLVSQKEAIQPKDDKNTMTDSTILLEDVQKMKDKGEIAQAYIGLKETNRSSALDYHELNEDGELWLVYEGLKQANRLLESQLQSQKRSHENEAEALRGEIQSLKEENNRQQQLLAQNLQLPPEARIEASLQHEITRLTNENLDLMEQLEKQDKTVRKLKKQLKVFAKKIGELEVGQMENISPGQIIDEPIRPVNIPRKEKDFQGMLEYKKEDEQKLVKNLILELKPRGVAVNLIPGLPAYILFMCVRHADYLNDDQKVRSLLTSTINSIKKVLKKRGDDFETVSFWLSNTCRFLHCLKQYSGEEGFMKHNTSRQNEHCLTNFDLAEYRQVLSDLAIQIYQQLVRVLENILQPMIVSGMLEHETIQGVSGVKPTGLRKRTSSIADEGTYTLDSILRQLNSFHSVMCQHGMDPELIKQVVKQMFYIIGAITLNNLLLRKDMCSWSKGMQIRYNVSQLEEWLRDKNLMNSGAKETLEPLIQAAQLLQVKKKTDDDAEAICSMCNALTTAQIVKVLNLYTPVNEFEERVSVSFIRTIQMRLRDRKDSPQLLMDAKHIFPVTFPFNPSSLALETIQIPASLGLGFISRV
Sequence of A0A087WWP8 (Q5VWQ0 whole entry): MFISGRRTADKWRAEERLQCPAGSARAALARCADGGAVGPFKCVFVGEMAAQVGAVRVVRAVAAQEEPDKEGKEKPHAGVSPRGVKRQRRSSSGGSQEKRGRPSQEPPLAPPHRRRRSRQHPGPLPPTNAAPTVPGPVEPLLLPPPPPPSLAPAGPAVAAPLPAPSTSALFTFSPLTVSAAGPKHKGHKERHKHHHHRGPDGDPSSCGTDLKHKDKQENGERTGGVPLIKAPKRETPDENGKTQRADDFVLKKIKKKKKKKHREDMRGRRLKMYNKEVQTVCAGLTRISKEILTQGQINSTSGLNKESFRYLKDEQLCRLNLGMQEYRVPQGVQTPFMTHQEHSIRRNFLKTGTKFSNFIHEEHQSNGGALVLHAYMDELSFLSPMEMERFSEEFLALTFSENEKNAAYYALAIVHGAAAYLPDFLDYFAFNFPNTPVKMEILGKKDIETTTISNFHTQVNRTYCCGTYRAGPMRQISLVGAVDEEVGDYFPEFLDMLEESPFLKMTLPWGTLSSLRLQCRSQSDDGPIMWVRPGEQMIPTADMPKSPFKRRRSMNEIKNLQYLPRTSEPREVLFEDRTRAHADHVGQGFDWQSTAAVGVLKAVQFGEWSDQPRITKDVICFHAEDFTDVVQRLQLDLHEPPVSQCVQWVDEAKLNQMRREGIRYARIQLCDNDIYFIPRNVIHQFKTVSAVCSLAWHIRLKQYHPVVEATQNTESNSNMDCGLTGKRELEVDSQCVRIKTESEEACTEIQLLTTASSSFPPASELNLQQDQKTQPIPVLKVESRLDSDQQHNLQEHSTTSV

SMILES: Nc1ncnc2c1ncn2[C@@H]1O[C@H](COP(=O)(O)OP(=O)(O)OP(=O)(O)O)[C@@H](O)[C@H]1O [adenosine triphosphate]
- NP40-soluble protein abundance ([1]; concentration: 6mM): 1.68 ± 0.048
- NP40-soluble protein abundance ([1]; concentration: 8mM): 1.68 ± 0.069
- NP40-soluble protein abundance ([1]; concentration: 10mM): 1.69 ± 0.063
- NP40-soluble protein abundance ([2]; concentration: 1mM): 1.509 ± 0.011
- NP40-soluble protein abundance ([2]; concentration: 2mM): 1.65 ± 0.068
- NP40-soluble protein abundance ([2]; concentration: 4mM): 1.89 ± 0.099
- NP40-soluble protein abundance ([2]; concentration: 6mM): 2.14 ± 0.2
- NP40-soluble protein abundance ([2]; concentration: 8mM): 2.31 ± 0.075
- NP40-soluble protein abundance ([2]; concentration: 10mM): 2.4 ± 0.13
- NP40-soluble protein abundance ([3]; concentration: 1mM): 1.03 ± 0.024
- NP40-soluble protein abundance ([3]; concentration: 2mM): 1.02 ± 0.033
- NP40-soluble protein abundance ([3]; concentration: 4mM): 0.982 ± 0.034
- NP40-soluble protein abundance ([3]; concentration: 6mM): 1 ± 0.022
- NP40-soluble protein abundance ([3]; concentration: 8mM): 1.02 ± 0.023
- NP40-soluble protein abundance ([3]; concentration: 10mM): 1 ± 0.034
- NP40-soluble protein abundance ([4]; concentration: 1mM): 2.94 ± 0.086
- NP40-soluble protein abundance ([4]; concentration: 2mM): 2.89 ± 0.071
- NP40-soluble protein abundance ([4]; concentration: 4mM): 2.94 ± 0.14
- NP40-soluble protein abundance ([4]; concentration: 6mM): 2.96 ± 0.19
- NP40-soluble protein abundance ([4]; concentration: 8mM): 2.96 ± 0.088
- NP40-soluble protein abundance ([4]; concentration: 10mM): 2.84 ± 0.062
- NP40-soluble protein abundance ([5]; concentration: 1mM): 0.979 ± 0.055
- NP40-soluble protein abundance ([5]; concentration: 2mM): 0.996 ± 0.054
- NP40-soluble protein abundance ([5]; concentration: 4mM): 0.993 ± 0.097
- NP40-soluble protein abundance ([5]; concentration: 6mM): 0.988 ± 0.094
- NP40-soluble protein abundance ([5]; concentration: 8mM): 0.959 ± 0.066
- NP40-soluble protein abundance ([5]; concentration: 10mM): 0.956 ± 0.029
